experiment: binders of probe aFGF10 on microarray, primary screen, stem cell growth factor project, biochemical, small-molecule microarray, fluorescence 635/667 (AID 1071); settings: higher = more signal;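 further: score merges 667 nm spot intensity and signal to noise from triplicate slides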

SMILES | composite z-score
Cc1ccc(S[C@]2(C(=O)NCc3ccccc3)CC(=O)N(Cc3ccccc3)[C@@H]2c2ccc(CO)cc2)cc1 | 0.793
C=C(C(=O)CC[C@H](OC(C)=O)c1ccc(OCCO)cc1)C(C)C | 0.991
Cc1ccc(S[C@]2(C(=O)NCC(C)C)CC(=O)N(Cc3ccccc3)[C@@H]2c2ccc(CO)cc2I)cc1 | 0.161
O=C1N(CCS(=O)(=O)c2ccccc2)c2ccccc2C[C@@]12COC(c1ccc(OCCCO)cc1)=N2 | 0.322
CCOC(=O)C[C@H]1[C@H](OC(=O)c2ccc(-c3ccccc3)cc2)[C@@H](NC(=O)Cc2ccc(OC)cc2)c2cc(OCCCO)ccc2N1C(=O)c1ccc2ccccc2n1 | 0.178
C=CCNC(=O)[C@@H]1[C@H]2C(=O)O[C@H](c3ccccc3)[C@H](c3ccccc3)N2[C@H](c2ccc(OCCO)cc2)[C@@]12C(=O)Nc1ccccc12 | 0.405
COCCOC(=O)N1C(=O)[C@@]2(c3cc(C#CCNC(N)=O)ccc31)[C@H](c1ccccc1OCCO)N1[C@H](c3ccccc3)[C@H](c3ccccc3)OC(=O)[C@H]1[C@@H]2C(N)=O | 0.244
COC(=O)[C@@]1(Cc2ccc(F)cc2)[C@H]2c3cc(C(=O)N4CCCC4)n(Cc4cccc5ccccc45)c3C[C@H]2CN1C(=O)c1ccccc1 | 0.62
CC(C)CNC(=O)[C@@]1(c2ccc([N+](=O)[O-])cc2)CC(=O)N(CC23CC4CC(CC(C4)C2)C3)[C@@H]1c1ccc(CO)cc1 | 0.39
CC1=C2[C@@H](CCc3ccccc3)OB(O)C[C@@H]2n2c(=O)n(-c3ccccc3)c(=O)n2C1 | 0.203
CCOC(=O)C[C@H]1[C@H](OC(=O)Cc2ccc3c(c2)OCO3)[C@@H](NC(=O)C2CCCCC2)c2cc(OCCCO)ccc2N1C(=O)Cc1ccc(OC)cc1 | 0.145
O=C(CS)NCCCCCCNC(=O)[C@H]1C[C@H]2C(=O)NCC(=O)N2[C@H]1c1ccc(O)cc1 | 0.263
C[N+](C)(C)CCCCCCNC(=O)[C@H]1C[C@H]2C(=O)N3CCC[C@H]3C(=O)N2[C@H]1c1ccc(O)cc1 | -0.0314
C[C@H]1NC(=O)[C@H](Cc2ccccc2)NC(=O)[C@@]23C(=O)N[C@@H](Cc4ccccc4)C2[C@H](C)[C@@]2(C)O[C@H]2C3/C=C/C/C=C\CNC1=O (some centres not stated) | -0.32
CS(=O)(=O)CCOC(=O)C1=CC(c2ccc(CO)cc2)=CC(C2CC2)N(Cc2cc3c(cc2Br)OCO3)C=C1C(=O)OCCS(C)(=O)=O (configuration not stated) | 0.959
[N-]=[N+]=NCc1ccccc1C[C@@]1(C(=O)N2CCOCC2)N=C(c2ccc(OCCCO)cc2)O[C@@H]1c1ccccc1CN=[N+]=[N-] | 1.01
CN1C=C(C(=O)OCCS(C)(=O)=O)C(C(=O)OCCS(C)(=O)=O)=CC(CCCO)=CC1C1CC1 (configuration not stated) | 0.427
C=CCOC(=O)[C@H]1[C@@H]2C(=O)O[C@@H](c3ccccc3)[C@@H](c3ccccc3)N2[C@@H](c2ccc(OCCOC(=O)[C@@H]3C[C@@H]4C(=O)NCC(=O)N4[C@@H]3c3ccc(O)cc3)cc2)[C@]12C(=O)Nc1ccccc12 | 0.515
O=C1C=CC(=O)[C@@H]2CC(COc3ccccc3)=C3[C@@H](CCc4ccccc4)OB(O)C[C@@H]3[C@H]12 | 0.272
CCOC(=O)C1=C[C@@H](C(C)C)N(S(=O)(=O)c2ccc(C)cc2)[C@H]1c1ccc(C(C)C)cc1 | 0.543
CCOC(=O)C[C@H]1[C@H](OC(=O)c2ccc(-c3ccccc3)cc2)[C@@H](NC(=O)c2ccc3ccccc3c2)c2cc(OCCCO)ccc2N1C(=O)Cc1ccc(OC)cc1 | 0.0493
CCOC(=O)C[C@H]1[C@H](OC(=O)c2ccccc2-c2ccccc2)[C@@H](NC(=O)c2ccc3ccccc3c2)c2cc(OCCCO)ccc2N1C(=O)c1ccc2ccccc2n1 | 0.443
COCCOC(=O)N1C(=O)[C@@]2(c3cc(C#CC4=CCCCC4)ccc31)[C@H](C(=O)NC[C@H](O)c1ccccc1)[C@H]1C(=O)O[C@H](c3ccccc3)[C@H](c3ccccc3)N1[C@@H]2c1ccc(O)cc1 | 0.797
C=C(COC)C(=O)CC[C@H](OC(C)=O)c1cccc(OCCO)c1 | 0.553
N[C@@H](Cc1ccccc1)Cn1cc(-c2ccccc2)nn1 | -0.161
O=C1O[C@@H](c2ccccc2)[C@@H](c2ccccc2)N2[C@@H](c3ccc(OCCO)cc3)[C@]3(C(=O)Nc4ccc(C#CC5=CCCCC5)cc43)[C@@H](C(=O)O)[C@H]12 | 0.506
COCCOC(=O)N1C(=O)[C@@]2(c3cc(C#CCC(C(=O)OC)C(=O)OC)ccc31)[C@H](C(=O)N1CCCCCCC1)[C@H]1C(=O)O[C@H](c3ccccc3)[C@H](c3ccccc3)N1[C@@H]2c1ccc(OCCO)cc1 | 0.833

— PubChem BioAssay
